From ChEMBL document CHEMBL4513216, “Probing the Open Global Health Chemical Diversity Library for Multistage-Active Starting Points for Next-Generation Antimalarials” (ACS Infect Dis, 2020)
The whole screen tested about 65,000 compounds, of which about 2,100 (3.2%) showed an effect of 50% or more. The median lay at about -52%. Only a selection was taken, and strong results are over-represented in it overall.

The compounds below were run on Plasmodium falciparum (assay: Screen against P. falciparum Asexual Blood Stage (ABS), at 5uM). Details: tested at 5 uM.
Type: functional, Dd2

Row | Structure (SMILES) | INHIBITION
1 | Cc1noc([C@]23COC[C@H]2CN(Cc2cc(C)on2)C3)n1 | -5.88%
2 | CC(c1ccc(F)cc1)N1CCN(Cc2ccc(C#N)cc2)CC1 (configuration not stated) | -14.8%
3 | Cc1cccc(CN2CC[C@H]3[C@H]2CCN3C(=O)c2cnn(C)c2)n1 | -5.92%
4 | Cc1ccccc1CC(C)NCc1c(C)nn(C)c1N1CCOCC1 (configuration not stated) | 65.8%
5 | c1ccc(CN2CC[C@@H]3[C@@H](CO[C@@H]3CNc3ncccn3)C2)nc1 | -169%
6 | C/C(=C\c1ccco1)CN(C)C(C)Cc1cc(C)ccn1 (configuration not stated) | -0.191%
7 | c1ccc(-c2ncc3c(n2)C2(CCN(CC4CC4)C2)COC3)cc1 (configuration not stated) | 32%
8 | CCc1ocnc1C(=O)N1CCC2(CC1)OCC(C)O2 (configuration not stated) | -79.3%
9 | CCC(O)(CNCc1cc[nH]n1)c1ccc(Br)cc1 (configuration not stated) | 76.4%
10 | COc1ccccc1N1CCC(CNCc2ccc(C#N)cc2)C1 (configuration not stated) | 94.1%
11 | CC(NCCc1nccn1Cc1ccccc1)c1cccs1 (configuration not stated) | 86.8%
12 | CN1CCN(c2ccccc2CNC(=O)Cc2cccc(F)c2)CC1 | 77.4%
13 | O=C(NCc1ccccn1)[C@H]1COC[C@H]2CN(C3CCCC3)C[C@H]21 | -109%
14 | Cc1ccc(N2C[C@@H]3CN(Cc4csc(C)n4)CCO[C@@H]3C2)nn1 | -106%
15 | CS(=O)(=O)N1CCC2(CCCN(Cc3ccccn3)C2)C1 (configuration not stated) | -32.2%
16 | COCCn1cc(C(=O)NCCS(N)(=O)=O)c2ccccc21 | -110%
17 | Cn1nc(-c2cccs2)cc1[C@H]1CN2CC[C@H]1C[C@@H]2CNS(C)(=O)=O | -60.1%
18 | c1cnc(N2CCCC3(CCN(CC4CC4)C3)C2)nc1 (configuration not stated) | 61.1%
19 | O=C(c1ccccc1-n1cnnn1)N1CCC2(CC1)OCCO2 | -76.9%
20 | c1ccc(Sc2ccc3c(c2)OCO3)c(CNC2=NCCN2)c1 | 83.7%
21 | CC(C)(C)c1nccc(C2(c3ccccc3Cl)CCNCC2)n1 | 76.1%
22 | COCCN1CCN(Cc2ccoc2)Cc2cccnc21 | 21%
23 | O=C(Cc1ccsc1)N1CCN(CCOc2ccccc2)CC1 | 19.5%
24 | O=C(Cc1ccccc1F)N1CCN(Cc2noc(C3CC3)n2)CC1 | -69%
25 | O=C(NCc1cnn2cccnc12)C1CC2(CCNCC2)CN1 (configuration not stated) | -20.8%
26 | CO[C@H]1CCN(c2ncc(F)cn2)[C@@H]2CN(Cc3ccco3)C[C@H]12 | 63.7%

Row | Structure (SMILES) | INHIBITION
27 | Cc1cc(C(=O)N2CCC3(CCN3Cc3ccc(F)cc3)C2)no1 (configuration not stated) | 4.88%
28 | CN1CCCC(CNS(=O)(=O)N2CCc3ccccc3C2)C1 (configuration not stated) | 77.4%
29 | c1ccc(-c2nnc(CNC3CCCN(c4cccnn4)C3)o2)cc1 (configuration not stated) | 75.8%
30 | Cc1ccc2c(CC(=O)N3C[C@@H](O)[C@H](N(C)C)C3)coc2c1 | 9.22%
31 | Cc1cccc(CN2CCC3(CCCN(CC(=O)N(C)C)C3)C2)n1 (configuration not stated) | -47.6%
32 | CN1CCN(c2ccc(CO)cc2F)CC1 | -62.7%
33 | COc1ccc(CCN)cc1-c1ccc(S(C)(=O)=O)cc1 | 21.8%
34 | Cc1ccc(CNC(CN2CCN(C)CC2)c2ccccc2)cc1 (configuration not stated) | 79.5%
35 | Cc1ccc2c(n1)N(CC1CC1)CCN(Cc1ccco1)C2 | -45.2%
36 | Cc1cc(C2CCC2)nc(NCCC23CCCN2CCC3)n1 | 12.6%
37 | CN(C)Cc1cncc2c1CCN(C1CCOCC1)C2 | -179%
38 | CC(C)CN1CCCC2(CCN(c3ccccn3)C2)C1 (configuration not stated) | 71.2%
39 | c1ccc(CO[C@@H]2CO[C@@]3(CCN(Cc4ccccn4)C3)C2)nc1 | -34.3%
40 | COc1cc(C2SCC(=O)Nc3[nH]ncc32)cc(OC)c1OC (configuration not stated) | -200%
41 | Cc1nc(N(C)C)nc2c1COCC21CCN(CC2CC2)C1 (configuration not stated) | 50.3%
42 | Cc1n[nH]c2c1C(c1ccsc1)SCC(=O)N2 (configuration not stated) | -110%
43 | COc1ccc(Cl)cc1CC(=O)N1CCN(CC(C)(C)O)CC1 | -155%
44 | CN(CC1Cc2ccccc2CN1C)C(=O)Cc1cccs1 (configuration not stated) | -12.1%
45 | Cc1[nH]c2c(C)cccc2c1CC(=O)N(C)CCN(C)C | 46.3%
46 | COCCN1CCOCC12CCN(C(=O)c1cccnc1)CC2 | -95.8%
47 | CC(c1cn2ccsc2n1)n1cc2[nH]cccc-2c1=O (configuration not stated) | -134%
48 | COc1cccc(CC(C)NC(=O)NCc2ccn(C)c2)c1 (configuration not stated) | -91.8%
49 | O=C1CO[C@H]2CN(Cc3ccccc3Br)C[C@@H]2N1 | 7.05%
50 | Cc1nn(C)cc1C1=NS(=O)(=O)N(C)C(C(=O)Nc2ccc(Cl)cc2)=C1 | 83.4%
51 | CN1CCN(C[C@@H]2OC[C@H]3CN(Cc4ccncc4)CC[C@H]32)CC1 | -51.3%
52 | COc1cc(OC)c(C2SCC(=O)Nc3n[nH]cc32)cc1OC (configuration not stated) | -189%

Row | Structure (SMILES) | INHIBITION
53 | Cc1ccc(CN2C[C@H]3OC(=O)N(Cc4ccccn4)[C@H]3C2)o1 | -74.6%
54 | c1ccc(CN2CCOC3CNCC[C@H]32)cc1 (some centres not stated) | 23.5%
55 | O=C(NCC1CC[C@@]2(CNCCOC2)O1)c1cccnc1 (some centres not stated) | -65.9%
56 | CC(C)[C@@H]1CN(C(=O)C2(c3ccccc3)CCN(C)CC2)C[C@H]1N(C)C | 83.7%
57 | c1cncc(COCC2CC[C@H]3[C@H]2OCCN3Cc2ccoc2)c1 (some centres not stated) | -12.2%
58 | Cc1ccccc1CNCc1cc(Cl)ccc1O | 75.4%
59 | Cc1cc(N2CCC(NC(C)Cc3ccsc3)CC2)nc(C)n1 (configuration not stated) | 85.8%
60 | CC(C)(N)C(=O)N1CCCC1c1cncc(Oc2ccccc2)n1 (configuration not stated) | 78.6%
61 | COCCN1CCC12CCN(c1ncccn1)C2 (configuration not stated) | -86.1%
62 | COc1cccc(-n2ccc3nc(N4CCCC4)ncc3c2=O)c1 | 91.7%
63 | O=C([C@H]1C[C@H]2OCC[C@H]2N(Cc2ccccn2)C1)N1CCCCO1 | -88.5%
64 | CCC(CO)N(Cc1cccc(O)c1)Cc1ccccc1C (configuration not stated) | 75.2%
65 | CCN1C[C@H]2[C@@H](C1)N(S(=O)(=O)c1cccnc1)CC[C@H]2OC | -40.3%
66 | NCC1Cc2cccc(-c3ccc(O)c(F)c3)c2O1 (configuration not stated) | 82.9%
67 | CN(C)CCNC(=O)c1ccn(-c2ccc3ccccn23)n1 | 84%
68 | Cc1nc(C)c(C)c(N2CCC3(CCN(C)C3)C2)n1 (configuration not stated) | 19.5%
69 | FC(F)(F)c1ccccc1CCC1CCCN(Cc2cscn2)C1 (configuration not stated) | 79.6%
70 | Cn1nc(C2CC2)c2c1NC(=O)CC2c1cc(CN2CCCC2)cs1 (configuration not stated) | 81.9%
71 | NCCn1nc(C2CCN(Cc3ccccc3)C2)c2nccnc21 (configuration not stated) | 80.4%
72 | Cc1ccc(CCN[C@@H]2c3ccccc3C3(CCNCC3)[C@H]2O)s1 | 87.1%
73 | c1cc(COC[C@@H]2CCC[C@@]23CNCCO3)ccn1 | 7.1%
74 | Cc1nc(CN2CCOCC3(CCN(c4ncccn4)C3)C2)cs1 (configuration not stated) | -42.9%
75 | CC(C)c1nn(C)c(Cl)c1CNCC(O)c1cccc(F)c1 (configuration not stated) | 82.4%
76 | O=C1N(Cc2cccc(F)c2F)CCCC1(O)CNCC1CCCCC1 (configuration not stated) | 74.4%
77 | CCOCC(=O)NC(C)Cc1ccccc1Br (configuration not stated) | -68.7%
78 | CCOc1cc(CNCCCn2ccnc2)cc(Cl)c1OCC | 77.3%

Row | Structure (SMILES) | INHIBITION
79 | COCCN1CCN(Cc2ccncc2)c2ncccc2C1 | 6.88%
80 | COCC(=O)NC[C@H]1C[C@@H]2CCN1C[C@@H]2CN1CCc2ccccc21 | 27.2%
81 | COc1ccc(Cl)cc1CNCCCn1ccnc1 | 82.3%
82 | c1cnn(CC2CCN(c3nc(C4CC4)nc4c3CCNCC4)CC2)c1 | 91%
83 | Cc1nc(CN2CCCC(NCCc3ccccc3Cl)C2)no1 (configuration not stated) | 82.3%
84 | Cc1cnc(C(=O)N2C[C@H]3CN(Cc4cccnc4)C[C@H]3C2)cn1 | -8.02%
85 | CN1CCc2nc3c(c(N)c2C1)CCCN3C | -7.55%
86 | Cc1cc(C)c(CNc2ncnc3ccccc23)c(=O)[nH]1 | 14.5%
87 | O=C1CO[C@@H]2CN(C3CCOCC3)C[C@H]2N1Cc1ccncc1 | -24.5%
88 | CC(Cn1cccn1)NCc1nc(-c2cccs2)no1 (configuration not stated) | -230%
89 | COc1cc(C)c(-c2ccc(F)c3c2OC(CN)C3)cc1C (configuration not stated) | 83.8%
90 | CC(C)Nc1cc(-c2c[nH]nc2C2CCN(C(=O)C3CCC3)C2)ccn1 (configuration not stated) | 83.7%
91 | COc1ccc(N2CCCC3(C2)CN(c2nncs2)CCO3)cc1 (configuration not stated) | 88%
92 | CCNC(=O)c1cn(C(C)(C)C)c2ncccc12 | 5.57%
93 | Cc1cccc(CN2C[C@@H]3COC[C@H](NS(C)(=O)=O)[C@@H]3C2)n1 | -96.6%
94 | CNc1cc(C)nc(NCc2cc(C)cc3c(C)c(C)[nH]c23)n1 | 92%
95 | Cc1cccc(CN2CCOCC3(CCN(C4CCOCC4)C3)C2)c1 (configuration not stated) | 78.6%
96 | CCOCC(O)CN1CCN(C(=O)Cc2ccc3c(c2)CCO3)CC1 (configuration not stated) | -3.91%
97 | O=C(CCc1nccs1)N1CCC(C(=O)O)(c2ccccc2)CC1 | -56.3%
98 | CNC(=O)CN1CC[C@H]2CN(C(=O)c3ccc(C)nc3)C[C@H]2C1 | -17.9%
99 | CC(C)NC(=O)c1ccc2c(c1)C1(CCN(C)CC1)C(=O)N2 | -37.9%
100 | O=C(c1ccc(F)c(Cl)c1)N1C[C@H]2CC[C@@H](C1)N(Cc1ccccc1)C2 | 74.1%
101 | Cc1csc(CN2CC[C@H]3C[C@H](c4ccncn4)O[C@@H]3C2)n1 | -50.8%
102 | CCC(C)N1CCC(Oc2ccc(C(=O)NCCN(C)C)cc2Cl)CC1 (configuration not stated) | 79.7%
